Test in all cases: DAPPL (digital affinity profiling via proximity ligation, sequencing); 10 mM Tris-HCl pH 7.5, 50 mM NaCl, 1 mM DTT, 4% glycerol, room temperature, 30 min; GST-TFs on glutathione beads, 16-mer random dsDNA library, 0.1% formaldehyde crosslink after washing; high values mean tight binding
Common to all, as to settings: protein: recombinant; tags: N-terminal GST; dsDNA, one strand shown

The target of one assay is T1, FLI1 (Homo sapiens, UniProt Q01543 1-452).
T1 sequence: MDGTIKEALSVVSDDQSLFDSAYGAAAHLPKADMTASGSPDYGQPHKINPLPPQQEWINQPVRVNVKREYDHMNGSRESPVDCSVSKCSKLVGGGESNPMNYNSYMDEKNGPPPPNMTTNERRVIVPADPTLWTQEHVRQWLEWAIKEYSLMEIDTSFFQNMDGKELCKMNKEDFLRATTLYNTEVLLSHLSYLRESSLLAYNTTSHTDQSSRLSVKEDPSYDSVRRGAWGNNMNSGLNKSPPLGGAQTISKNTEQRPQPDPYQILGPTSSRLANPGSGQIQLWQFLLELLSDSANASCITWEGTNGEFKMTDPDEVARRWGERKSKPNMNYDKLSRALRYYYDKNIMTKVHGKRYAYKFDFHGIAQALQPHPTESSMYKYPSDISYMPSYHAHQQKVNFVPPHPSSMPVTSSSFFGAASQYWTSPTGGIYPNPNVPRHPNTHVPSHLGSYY
In short, it runs like this:
(§1)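 Human transcription factors were made in yeast as GST fusions, captured on glutathione beads and barcoded with DNA. With a tag-only sample included, the pool was incubated with 200 nmole of a random double-stranded 16-mer DNA library in Tris/NaCl/DTT/glycerol buffer at room temperature for 30 min, then crosslinked with 0.1% formaldehyde after washing, ligated by proximity, amplified and sequenced. For binding signal, each hexamer's read frequency for a factor is divided by its frequency for the tag-only sample.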

In the next assay the target is T2, ELK1 (Homo sapiens, UniProt P19419 1-428).
T2 sequence: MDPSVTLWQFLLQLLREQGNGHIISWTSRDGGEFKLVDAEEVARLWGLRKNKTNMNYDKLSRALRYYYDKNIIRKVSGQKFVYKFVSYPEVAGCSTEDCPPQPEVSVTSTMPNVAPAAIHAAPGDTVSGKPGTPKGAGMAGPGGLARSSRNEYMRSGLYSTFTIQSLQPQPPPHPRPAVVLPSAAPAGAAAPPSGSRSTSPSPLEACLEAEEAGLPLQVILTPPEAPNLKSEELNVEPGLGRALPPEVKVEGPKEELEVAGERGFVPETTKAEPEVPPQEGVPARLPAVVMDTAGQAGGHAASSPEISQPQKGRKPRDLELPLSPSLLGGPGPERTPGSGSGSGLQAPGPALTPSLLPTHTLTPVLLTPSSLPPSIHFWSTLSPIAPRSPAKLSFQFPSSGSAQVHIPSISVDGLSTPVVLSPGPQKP
In short, it runs like this:
as §1

The next assay addresses T3, GABPA (Homo sapiens, UniProt Q06546 1-454).
T3 sequence: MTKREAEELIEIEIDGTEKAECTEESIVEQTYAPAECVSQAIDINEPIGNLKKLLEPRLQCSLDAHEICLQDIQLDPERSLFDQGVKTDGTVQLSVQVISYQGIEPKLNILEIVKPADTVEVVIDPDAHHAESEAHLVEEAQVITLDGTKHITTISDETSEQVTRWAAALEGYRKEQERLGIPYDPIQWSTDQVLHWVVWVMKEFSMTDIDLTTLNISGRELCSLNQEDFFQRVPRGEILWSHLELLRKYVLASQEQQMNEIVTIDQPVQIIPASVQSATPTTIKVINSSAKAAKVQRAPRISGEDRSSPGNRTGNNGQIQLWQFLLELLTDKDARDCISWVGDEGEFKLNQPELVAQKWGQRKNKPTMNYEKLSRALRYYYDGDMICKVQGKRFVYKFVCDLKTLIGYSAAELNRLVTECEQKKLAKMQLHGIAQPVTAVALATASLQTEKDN
In short, it runs like this:
as §1

Another assay has as its target T4, ERG (Homo sapiens, UniProt P11308 1-479).
T4 sequence: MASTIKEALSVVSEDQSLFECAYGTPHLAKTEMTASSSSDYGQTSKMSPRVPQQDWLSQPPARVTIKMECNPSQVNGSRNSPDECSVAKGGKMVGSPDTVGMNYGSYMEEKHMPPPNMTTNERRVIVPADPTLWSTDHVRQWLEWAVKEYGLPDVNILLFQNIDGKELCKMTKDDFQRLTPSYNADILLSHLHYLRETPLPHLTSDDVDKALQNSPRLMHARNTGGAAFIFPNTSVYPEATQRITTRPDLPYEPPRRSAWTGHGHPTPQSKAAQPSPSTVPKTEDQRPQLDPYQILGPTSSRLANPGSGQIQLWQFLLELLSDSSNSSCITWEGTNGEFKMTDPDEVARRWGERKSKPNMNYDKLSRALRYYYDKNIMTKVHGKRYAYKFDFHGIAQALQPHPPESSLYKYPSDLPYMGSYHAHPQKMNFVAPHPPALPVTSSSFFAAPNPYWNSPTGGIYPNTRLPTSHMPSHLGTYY
The gist of the method:
as §1

Another assay deals with ELF1 (Homo sapiens, UniProt P32519 1-619). In short, it runs like this:
as §1

The next assay addresses T5, EHF (Homo sapiens, UniProt Q9NZC4 1-300).
T5 sequence: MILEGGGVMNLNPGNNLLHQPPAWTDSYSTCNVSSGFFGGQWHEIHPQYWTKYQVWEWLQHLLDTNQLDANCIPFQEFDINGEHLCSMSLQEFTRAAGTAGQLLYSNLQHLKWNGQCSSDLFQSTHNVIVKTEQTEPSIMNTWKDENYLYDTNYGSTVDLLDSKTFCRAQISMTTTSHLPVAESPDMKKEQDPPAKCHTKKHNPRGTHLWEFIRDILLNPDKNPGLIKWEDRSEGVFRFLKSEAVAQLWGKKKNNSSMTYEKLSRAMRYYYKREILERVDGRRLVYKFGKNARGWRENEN
In short, it runs like this:
as §1

The next assay deals with SPI1 (Homo sapiens, UniProt P17947 1-270). In short, it runs like this: as §1
A further assay concerns the target SPIB (Homo sapiens, UniProt Q01892 1-262). The gist of the method: as §1
The target of the next assay is T6, ELK3 (Homo sapiens, UniProt P41970 1-407).
T6 sequence: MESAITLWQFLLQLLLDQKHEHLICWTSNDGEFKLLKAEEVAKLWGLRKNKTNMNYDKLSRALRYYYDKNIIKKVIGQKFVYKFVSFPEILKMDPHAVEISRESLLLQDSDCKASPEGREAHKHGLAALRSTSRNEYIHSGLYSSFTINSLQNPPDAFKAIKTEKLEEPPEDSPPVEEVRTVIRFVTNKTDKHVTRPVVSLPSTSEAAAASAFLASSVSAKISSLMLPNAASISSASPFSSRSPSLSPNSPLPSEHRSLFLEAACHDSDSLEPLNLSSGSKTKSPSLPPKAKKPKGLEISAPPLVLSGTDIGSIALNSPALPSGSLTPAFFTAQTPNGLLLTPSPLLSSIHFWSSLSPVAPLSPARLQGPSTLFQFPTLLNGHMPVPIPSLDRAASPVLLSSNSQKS
The gist of the method:
as §1

For the next assay, the target named is T7, FEV (Homo sapiens, UniProt Q99581 1-238).
T7 sequence: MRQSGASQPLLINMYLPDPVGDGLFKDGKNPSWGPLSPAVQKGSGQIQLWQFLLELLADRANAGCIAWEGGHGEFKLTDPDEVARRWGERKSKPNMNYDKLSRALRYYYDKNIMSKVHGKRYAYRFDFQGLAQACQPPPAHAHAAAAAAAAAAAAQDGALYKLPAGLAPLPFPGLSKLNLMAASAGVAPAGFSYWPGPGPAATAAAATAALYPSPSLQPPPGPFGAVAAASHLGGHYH
In short, it runs like this:
as §1

The target of the next assay is ETV5 (Homo sapiens, UniProt P41161 1-510). The gist of the method: as §1
A further assay addresses T8, SPIC (Homo sapiens, UniProt Q8N5J4 1-248).
T8 sequence: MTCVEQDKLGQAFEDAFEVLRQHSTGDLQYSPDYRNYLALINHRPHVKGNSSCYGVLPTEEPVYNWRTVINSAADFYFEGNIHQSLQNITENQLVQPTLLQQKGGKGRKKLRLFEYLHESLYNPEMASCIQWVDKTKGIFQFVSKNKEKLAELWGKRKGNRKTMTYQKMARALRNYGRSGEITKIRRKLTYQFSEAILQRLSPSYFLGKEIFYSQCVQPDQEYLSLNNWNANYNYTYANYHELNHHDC
The gist of the method: as §1

Another assay concerns the target ELF4 (Homo sapiens, UniProt Q99607 1-663). In short, it runs like this:
as §1

For a further assay, the target named is T9, ELK4 (Homo sapiens, UniProt P28324-2 1-405).
T9 sequence: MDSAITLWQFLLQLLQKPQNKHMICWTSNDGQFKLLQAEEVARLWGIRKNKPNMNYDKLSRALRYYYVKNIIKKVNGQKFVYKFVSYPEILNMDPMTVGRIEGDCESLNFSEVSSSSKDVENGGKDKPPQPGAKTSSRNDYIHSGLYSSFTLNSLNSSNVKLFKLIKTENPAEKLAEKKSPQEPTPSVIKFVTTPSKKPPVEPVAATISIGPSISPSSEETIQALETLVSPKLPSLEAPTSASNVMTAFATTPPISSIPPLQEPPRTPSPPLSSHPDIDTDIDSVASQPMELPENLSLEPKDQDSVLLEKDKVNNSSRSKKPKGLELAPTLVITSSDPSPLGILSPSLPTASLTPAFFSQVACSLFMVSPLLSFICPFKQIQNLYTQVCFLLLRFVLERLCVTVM
The gist of the method: as §1

A further assay addresses T10, ETV2 (Homo sapiens, UniProt O00321 1-342).
T10 sequence: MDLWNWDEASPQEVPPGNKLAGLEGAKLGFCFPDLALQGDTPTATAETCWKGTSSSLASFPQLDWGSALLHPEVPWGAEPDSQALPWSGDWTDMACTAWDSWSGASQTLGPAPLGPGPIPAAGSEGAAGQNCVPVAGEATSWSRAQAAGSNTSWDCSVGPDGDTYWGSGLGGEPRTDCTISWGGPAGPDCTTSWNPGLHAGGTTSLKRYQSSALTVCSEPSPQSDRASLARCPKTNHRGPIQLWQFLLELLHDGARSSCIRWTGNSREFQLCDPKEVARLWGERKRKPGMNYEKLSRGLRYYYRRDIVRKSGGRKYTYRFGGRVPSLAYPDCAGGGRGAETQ
The gist of the method:
as §1

In the next assay the target is ETV1 (Homo sapiens, UniProt P50549 1-477). In short, it runs like this:
as §1

Sequence of ETV5 (P41161 whole entry): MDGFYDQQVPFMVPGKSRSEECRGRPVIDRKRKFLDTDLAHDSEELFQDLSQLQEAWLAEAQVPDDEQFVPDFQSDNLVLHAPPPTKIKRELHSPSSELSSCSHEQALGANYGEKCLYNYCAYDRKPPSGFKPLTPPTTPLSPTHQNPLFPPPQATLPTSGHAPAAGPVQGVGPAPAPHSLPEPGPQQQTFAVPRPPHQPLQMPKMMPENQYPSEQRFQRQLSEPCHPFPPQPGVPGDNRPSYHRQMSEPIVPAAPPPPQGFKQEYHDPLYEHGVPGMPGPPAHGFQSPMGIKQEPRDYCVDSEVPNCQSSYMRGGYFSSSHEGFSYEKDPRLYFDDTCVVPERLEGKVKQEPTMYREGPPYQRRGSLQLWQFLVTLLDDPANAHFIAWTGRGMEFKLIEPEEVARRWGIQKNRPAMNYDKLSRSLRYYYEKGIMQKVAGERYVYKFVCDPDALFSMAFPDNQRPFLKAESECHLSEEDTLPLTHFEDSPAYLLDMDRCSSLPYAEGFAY
Sequence of SPIB (Q01892 whole entry): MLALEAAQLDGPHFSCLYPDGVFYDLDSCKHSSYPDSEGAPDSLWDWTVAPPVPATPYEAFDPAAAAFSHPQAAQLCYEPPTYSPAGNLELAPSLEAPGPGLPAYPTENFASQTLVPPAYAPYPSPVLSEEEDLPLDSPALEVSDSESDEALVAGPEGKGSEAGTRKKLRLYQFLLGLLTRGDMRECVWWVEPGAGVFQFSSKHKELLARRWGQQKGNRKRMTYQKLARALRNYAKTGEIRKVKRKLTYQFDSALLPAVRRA
Sequence of ELF1 (P32519 whole entry): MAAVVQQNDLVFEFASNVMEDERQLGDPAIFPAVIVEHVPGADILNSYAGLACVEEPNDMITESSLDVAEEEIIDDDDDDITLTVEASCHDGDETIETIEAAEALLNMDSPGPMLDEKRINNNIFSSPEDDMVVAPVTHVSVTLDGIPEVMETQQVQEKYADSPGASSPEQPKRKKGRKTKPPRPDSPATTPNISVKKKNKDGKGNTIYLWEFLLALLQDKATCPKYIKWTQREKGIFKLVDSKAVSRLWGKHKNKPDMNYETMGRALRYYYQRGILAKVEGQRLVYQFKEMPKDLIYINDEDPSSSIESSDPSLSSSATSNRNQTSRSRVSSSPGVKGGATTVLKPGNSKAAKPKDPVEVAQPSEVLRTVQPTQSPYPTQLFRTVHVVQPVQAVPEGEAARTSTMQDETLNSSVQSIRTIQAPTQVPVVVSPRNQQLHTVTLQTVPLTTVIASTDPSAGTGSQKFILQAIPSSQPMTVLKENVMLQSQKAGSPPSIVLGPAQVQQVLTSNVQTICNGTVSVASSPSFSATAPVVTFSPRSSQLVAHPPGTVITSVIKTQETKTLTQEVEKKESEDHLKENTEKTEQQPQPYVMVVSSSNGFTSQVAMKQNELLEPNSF
Sequence of ELF4 (Q99607 whole entry): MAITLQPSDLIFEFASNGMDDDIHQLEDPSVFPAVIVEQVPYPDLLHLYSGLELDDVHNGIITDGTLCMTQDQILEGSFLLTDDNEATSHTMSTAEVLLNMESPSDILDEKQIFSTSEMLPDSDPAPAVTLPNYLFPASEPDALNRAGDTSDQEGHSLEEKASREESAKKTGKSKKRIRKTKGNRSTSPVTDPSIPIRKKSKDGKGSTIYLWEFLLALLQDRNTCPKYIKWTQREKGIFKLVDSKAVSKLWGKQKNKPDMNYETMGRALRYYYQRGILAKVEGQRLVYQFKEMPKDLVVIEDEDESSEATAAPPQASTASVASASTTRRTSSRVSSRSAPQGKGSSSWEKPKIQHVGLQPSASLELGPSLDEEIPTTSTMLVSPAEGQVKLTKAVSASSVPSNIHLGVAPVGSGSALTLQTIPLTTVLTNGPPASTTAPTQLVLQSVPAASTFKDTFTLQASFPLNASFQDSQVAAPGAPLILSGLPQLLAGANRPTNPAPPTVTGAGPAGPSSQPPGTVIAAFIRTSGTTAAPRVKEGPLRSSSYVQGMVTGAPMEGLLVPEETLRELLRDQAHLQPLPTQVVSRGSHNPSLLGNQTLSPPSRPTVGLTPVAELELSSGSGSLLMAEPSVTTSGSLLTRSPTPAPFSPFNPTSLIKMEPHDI
Sequence of ETV1 (P50549 whole entry): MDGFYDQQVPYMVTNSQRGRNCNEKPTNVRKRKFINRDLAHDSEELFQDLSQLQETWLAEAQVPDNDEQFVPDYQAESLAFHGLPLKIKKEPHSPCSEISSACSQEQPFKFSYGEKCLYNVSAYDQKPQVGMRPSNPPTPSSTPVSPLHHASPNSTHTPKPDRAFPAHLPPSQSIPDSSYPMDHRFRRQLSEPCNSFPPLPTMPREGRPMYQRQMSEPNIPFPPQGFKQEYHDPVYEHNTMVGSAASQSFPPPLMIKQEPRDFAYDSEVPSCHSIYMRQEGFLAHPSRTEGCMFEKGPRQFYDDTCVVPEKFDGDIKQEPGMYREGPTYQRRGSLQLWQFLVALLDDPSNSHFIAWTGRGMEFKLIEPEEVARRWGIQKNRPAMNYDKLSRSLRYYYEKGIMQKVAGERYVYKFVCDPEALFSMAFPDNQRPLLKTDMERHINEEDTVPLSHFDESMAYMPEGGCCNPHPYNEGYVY

In the case of CAACCA, the binding signal is 1.15 fold enrichment (6-mer frequency, TF over GST control) with FLI1; 1.15 fold enrichment (6-mer frequency, TF over GST control) with ELK1; 1.12 fold enrichment (6-mer frequency, TF over GST control) with GABPA; 1.03 fold enrichment (6-mer frequency, TF over GST control) in the assay with ERG; 1.15 fold enrichment (6-mer frequency, TF over GST control) with ELF1; 1.13 fold enrichment (6-mer frequency, TF over GST control) in the assay with EHF. The binding signal with SPI1 was 1.11 fold enrichment (6-mer frequency, TF over GST control); in the assay with SPIB it was 1.06 fold enrichment (6-mer frequency, TF over GST control); with ELK3 it was 1.18 fold enrichment (6-mer frequency, TF over GST control); with FEV, 1.12 fold enrichment (6-mer frequency, TF over GST control); in the assay with ETV5, 1.13 fold enrichment (6-mer frequency, TF over GST control); with SPIC it was 1.02 fold enrichment (6-mer frequency, TF over GST control). Also, the binding signal in the assay with ELF4 was 1.11 fold enrichment (6-mer frequency, TF over GST control); with ELK4 it was 1.07 fold enrichment (6-mer frequency, TF over GST control); with ETV2, 1.09 fold enrichment (6-mer frequency, TF over GST control); in the assay with ETV1, 1.09 fold enrichment (6-mer frequency, TF over GST control).
For GCCCAT, the binding signal is 1.06 fold enrichment (6-mer frequency, TF over GST control) in the assay with FLI1; 1.05 fold enrichment (6-mer frequency, TF over GST control) with ELK1; 1.17 fold enrichment (6-mer frequency, TF over GST control) with GABPA; 1.04 fold enrichment (6-mer frequency, TF over GST control) with ERG; 1.06 fold enrichment (6-mer frequency, TF over GST control) in the assay with ELF1; 1.03 fold enrichment (6-mer frequency, TF over GST control) with SPI1. The binding signal with SPIB is 1.04 fold enrichment (6-mer frequency, TF over GST control); in the assay with ELK3, 1.04 fold enrichment (6-mer frequency, TF over GST control); in the assay with FEV it was 1.09 fold enrichment (6-mer frequency, TF over GST control); in the assay with ETV5, 1.03 fold enrichment (6-mer frequency, TF over GST control); with SPIC, 1.12 fold enrichment (6-mer frequency, TF over GST control); with ELF4, 1.07 fold enrichment (6-mer frequency, TF over GST control). Besides, the binding signal in the assay with ELK4 was 1.23 fold enrichment (6-mer frequency, TF over GST control); with ETV2, 1.01 fold enrichment (6-mer frequency, TF over GST control).

These data come from PMC7862700, “An all-to-all approach to the identification of sequence-specific readers for epigenetic DNA modifications on cytosine”.
